The list is not random: actives were taken first. Their share in the collection is about 2.1%.
D2 PAM-1 – positive allosteric modulators of human D2 dopamine receptor | hit rate 0.23% among 360,000 | potentiation, % (concentration not given with the values) | AID 624464 | DiscoveRx D2 beta-arrestin cells, luminescence, 90 min; 100% = 57 uM dopamine signal | P14416; in the data active = potentiation above about 50%; inconclusive = mostly about 30% to 49%
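D2 cells co-treated with compound plus 50 nM dopamine (EC20) for 90 min at 37 deg C to detect potentiation. Beta-arrestin recruitment was read as enzyme-fragment luminescence after 1 h at ambient temperature. Full response was set by 57 uM dopamine.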
D2 ag-1 – activates the human D2 dopamine receptor; HEK293 T-REx D2 cells, calcium flux agonist mode; activation, % at 2 µM; hit rate 0.53% among 340,000; AID 485358;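 active = activation over 3 SD above normal in the single-dose calcium agonist read, cut at about 30% in these data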; note: 0% is about no effect
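In this primary screen, compounds producing a positive calcium signal within 180 s of addition to tetracycline-induced, force-coupled HEK293 Trex D2 cells are flagged; cells are dye-loaded with a no-wash calcium kit beforehand.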
D2 antagonist – antagonists of human D2 dopamine receptor; P14416; HEK293 TREx D2 cells, calcium flux, dopamine EC80; inhibition, % at 10 µM; hit rate 2% among 340,000; AID 485344; in the data active = inhibition above about 30%; inactive = below that, where a call was filed; note: 0% is about no effect
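Tetracycline-induced HEK293 TREx cells expressing D2 receptor forced-coupled to calcium signalling, loaded with no-wash calcium dye. Compounds added and calcium flux read 180 s, then dopamine added at EC80 and read a further 180 s.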
D2 ag-2 – activates the human D2 dopamine receptor | P14416 | DiscoveRx PathHunter D2 beta-arrestin, luminescence, 90 min; 100% = 57 uM dopamine signal | activation, % (no concentration beside the values) | hit rate 0.084% among 360,000 | AID 624465; in the data active = activation above about 40%; inconclusive = between about 15% and that limit
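Agonist mode: compounds alone added to overnight-plated D2 PathHunter cells for 90 min at 37 C, with 57 uM final dopamine (EC100) defining full response. Beta-arrestin recruitment detected by chemiluminescent reagent, read after 1 h at ambient temperature.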
D2 PAM-2 – positively modulates the human D2 dopamine receptor allosterically; potentiation, % at 10 µM; P14416; HEK293 T-REx D2, calcium flux, EC20 dopamine potentiation; hit rate 0.34% among 340,000;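 active = potentiation over 3 SD above the plate norm, cut at about 30% in these data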; note: 0% is about no effect
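Primary screen. Calcium kinetics in induced HEK293 T-REx D2 cells: compound pre-addition 180 s, EC20 dopamine, 180 s more.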
LDHA inh – LDHA (human) enzyme inhibition | P00338 | purified LDHA, NADH/diaphorase-resazurin fluorescence; hits give low values | activity change, % (values are at about 110 or 230 µM) | hit rate 0.15% among 480,000; in the data active = activity change below about -30%; inconclusive = mostly about -25% to -30%;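 note: plate controls were DMSO wells for no effect and wells without enzyme for full effect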
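Enzyme activity of human lactate dehydrogenase 5 (2 nM; 0.06 mM NADH, 0.2 mM pyruvate, 5 min, RT) is measured via a resazurin/diaphorase fluorescence readout of residual NADH.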
D3 ag – activates human D3 dopamine receptor beta-arrestin recruitment; shares compounds with D2 ag-1; DiscoveRx D3 beta-arrestin cells, luminescence, 90 min; Potency, µM (titrated, usually from 76.9 µM), for the others: at the highest dose activation, actives largely listed as activators; hit rate 4% among 2,300;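 note: potency is the fitted concentration of half-maximal effect; 100% = dopamine control response; nearly all actives have a fitted effect of over 70% in size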
Target sequence (P35462 whole entry, looked up): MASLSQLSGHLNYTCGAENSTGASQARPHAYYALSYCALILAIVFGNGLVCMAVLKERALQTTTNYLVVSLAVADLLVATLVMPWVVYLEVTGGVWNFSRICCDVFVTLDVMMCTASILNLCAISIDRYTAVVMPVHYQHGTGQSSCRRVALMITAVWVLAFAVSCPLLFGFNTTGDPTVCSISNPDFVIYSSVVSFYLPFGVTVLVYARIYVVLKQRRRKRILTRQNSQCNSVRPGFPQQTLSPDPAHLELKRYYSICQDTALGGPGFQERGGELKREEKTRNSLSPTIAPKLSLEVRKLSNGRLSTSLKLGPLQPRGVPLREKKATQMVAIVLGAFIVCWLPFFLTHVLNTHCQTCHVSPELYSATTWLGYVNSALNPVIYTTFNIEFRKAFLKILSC
D2 ag-3 – activates human D2 dopamine receptor in D3 counterscreen; shares compounds with D2 ag-1; DiscoveRx PathHunter D2 beta-arrestin, luminescence, 90 min; response scale: percent relative to full dopamine signal; Potency, µM (doses to about 76.9 µM), without a hit: top-dose activation, hits mostly activators; hit rate 5.9% among 2,300; AID 720507; note: potency is the fitted concentration of half-maximal effect; % of control where 0% means no effect; nearly all actives have a fitted effect of over 70% in size
Starred values were filed as active, the others as inactive; ? = inconclusive; · = not tested or not shown; ! = not active in a repeat. Unless noted, calls come from the whole dose curve; as a rule, active = well fitted activation curve with a large enough effect; inconclusive = small, poorly fitted or top-dose-only effect; inactive = flat fitted curve, though single readings scatter.

SMILES	D2 PAM-1	D2 ag-1	D2 antagonist	D2 ag-2	D2 PAM-2	LDHA inh	D3 ag	D2 ag-3
Fc1ccccc1N1CCN(Cc2cnc(Cl)s2)CC1	?	·	·	52*	·	2	?	3.2µM*
COc1ccc(CNCCNC(=O)c2cccs2)cc1OC	-12	60*	39*	-1	-19	-14	-3%	-4%
CCCn1c(N2CCN(C(=O)Nc3ccc(Cl)cc3)CC2)nc2ccccc21	7	·	·	?	·	0	13%	?
CC#CCC(CC#CC)c1nc2ccccc2c(=O)n1N	-3	-1	-15	-5	-8	-8	-11%	-4%
CCOc1nc(OCC#N)nc(N2CCOCC2)n1	·	·	·	·	·	-5	·	·
COC(=O)c1ccc(NC(=O)CN2CCN(c3ccccn3)CC2)cc1	13	64*	68*	46*	-22	-4	-3%	?
CC(=O)Nc1ccc2c(c1)nc(CCN1CCC(C)CC1)n2C	-15	0	-13	-2	9	-2	·	·
CCOc1ccc(NC(=O)CN(C)C(=O)C2CSC3(C)CCC(=O)N23)cc1OCC (stereo not drawn)	0	0	9	1	-3	1	-2%	-1%
Cc1c(-c2ccccc2)nc2ccccc2c1C(=O)OCC(=O)Nc1ncc(C(F)(F)F)cc1Cl	-6	0	30*	1	5	0	-4%	1%
COC(=O)c1ccc(OCC(O)CN2CCN(C(=O)c3ccco3)CC2)c(OC)c1 (stereo not drawn)	14	64*	26	13	-31	-10	-8%	?
Cc1ccc2occ(CN3CCN(c4ccccc4)CC3)c(=O)c2c1	-2	13	67*	13	·	-3	-5%	25%
Cn1c(CCN2CCN(c3ccccn3)CC2)nc2cc(NC(=O)COc3ccc([N+](=O)[O-])cc3)ccc21	3	82*	31*	2	-14	-4	15%	18%
Cc1ccc(C(C)C)cc1S(=O)(=O)NCc1ccccn1	6	·	·	-2	1	0	-3%	0%
CNc1nc(-c2ccc(NC(=O)C(C)C)cc2)cs1	·	·	·	·	·	1	·	·
COc1ccc(CNC(=O)CSc2nc(SC)ns2)cc1	-4	-1	-6	-3	-10	-8	-10%	-3%
CCc1ccc(CN2CCN(C(=O)c3ccco3)CC2)cc1	?	80*	83*	78*	-18	?	5.6µM*	14µM*
COc1cc(C(=O)Nc2ccccc2N2CCCCC2)cc(OC)c1OC	-2	-1	0	-2	-9	1	·	·
CN1C/C(=C\c2ccc(N3CCOCC3)cc2)C(=O)/C(=C/c2ccc(N3CCOCC3)cc2)C1	-12	25	0	-4	6	0	0%	-5%
OC(COCC1COc2ccccc2O1)CN1CCN(c2ccccn2)CC1 (stereo not drawn)	25	77*	83*	45*!	-23	-6	?	?
FC(F)Sc1ccc(NC(=S)N2CCN(c3ccccn3)CC2)cc1	-6	31*	-14	2	1	-1	?	?
CCCCN(C(=O)c1ccc(N2C(=O)c3ccccc3C2=O)cc1)c1c(N)n(CC(C)C)c(=O)[nH]c1=O	19	0	-13	-2	4	-10	0%	27%
COCCCNC(=O)Cc1c(C)c2c(O)cc(C)cc2oc1=O	·	·	·	·	·	3	·	·
CCn1cc(C(=O)N[C@H](C(=O)O)C(C)C)c(=O)c2cc3c(cc21)OCO3	-5	0	10	-3	-3	2	·	·
COc1ccc(-c2cn(Cc3ccc4c(c3)C(=O)c3ccccc3C4=O)nn2)cc1	-1	1	13	3	-1	-1	40µM*	35µM*
c1ccc(CCCN2CCN(c3ccccn3)CC2)cc1	0	76*	75*	1	-19	-19	?	?
SMILES	D2 PAM-1	D2 ag-1	D2 antagonist	D2 ag-2	D2 PAM-2	LDHA inh	D3 ag	D2 ag-3
CCn1c(N2CCN(S(=O)(=O)c3ccccc3C(F)(F)F)CC2)nc2ccccc21	2	3	15	?	-3	-6	13µM*	?
COc1ccc(OC)c(C(=O)c2oc3ccc(NC(=O)C(C)(C)C)cc3c2C)c1	·	·	·	·	·	-1	·	·
COc1cccc(COC(=O)c2nn(Cc3ccccc3)c(=O)c3ccccc23)c1	·	·	·	·	·	3	·	·
CC1CC(C)CN(c2ccc(-n3cnnn3)cc2[N+](=O)[O-])C1 (stereo not drawn)	2	0	-4	-7	1	-1	·	·
O=C(O)c1ccc(-c2cccc3ccccc23)s1	·	·	·	·	·	4	·	·
Cc1cc(C(C)(C)C)cc(S(=O)(=O)NCCc2ccncc2)c1C	2	2	1	1	4	-7	-2%	0%
COc1ccccc1N1CCN(CCCCOc2cccc3ccccc23)CC1	-42	35*	73*	1	-19	0	-3%	17%
Cc1ccc(CN(C(=O)c2cc(=O)c3cc(Cl)c(C)cc3o2)c2ccccn2)o1	·	·	·	·	·	2	·	·
O=C(CCN1CCCC1Cc1ccccc1)c1ccc2c(c1)OCCO2 (stereo not drawn)	-18	82*	109*	7	-28	1	?	?
OC(COc1ccc(Cl)c2ccccc12)CN1CCN(c2ccccn2)CC1 (stereo not drawn)	-24	54*	35*	5	-21	-4	14µM*	?
NS(=O)(=O)c1ccc(-c2ccc(/C=N/Nc3ccc(C(=O)O)cc3)o2)cc1	16	4	8	?	-1	-4	11%	15%
Cc1nc2ccccc2n1/N=C/c1ccc([N+](=O)[O-])s1	16	-1	8	2	1	-6	·	·
O=S(=O)(Nc1nc2ccccc2[nH]1)c1ccc2ccccc2c1	-6	56*	1	0	-19	-18	-30%	0%

Screening results as filed in PubChem.
